In PubChem BioAssay (EPA / NIEHS) one finds outcome and AC50 data, which are given here for 23 compounds.

Values joined by “and” are separate entries in the source; they are usually repeats but may differ in a detail not shown here. Equal entries are not always repeated. Active and inactive are the calls of the source. The calls were made as follows: active = hit-call score of the fitted dose curve at least 0.9, where 1 is the maximum; inactive = score below 0.9.

For test [1], the target named is Paired box protein Pax-6 (Homo sapiens) (UniProt P26367). As to the kind of experiment: ATG_Pax6_CIS: Attagene CIS-FACTORIAL HepG2 Assay for human Paired Box 6 (PAX6) (AID 2282956). The conditions noted are these: HepG2 CIS-FACTORIAL PAX6 reporter transcription, RNA readout; actives raise or lower the signal. The method in brief: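 HepG2 cells transiently transfected with multiplexed cis-promoter reporter units (endogenous TF activity) were dosed for 24 h. Reporter mRNA was quantified by RT-PCR, 6-FAM labeling, HpaI digestion and capillary electrophoresis; bidirectional fitting versus DMSO baseline.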
Sequence of Paired box protein Pax-6 (Homo sapiens) (P26367 whole entry, looked up): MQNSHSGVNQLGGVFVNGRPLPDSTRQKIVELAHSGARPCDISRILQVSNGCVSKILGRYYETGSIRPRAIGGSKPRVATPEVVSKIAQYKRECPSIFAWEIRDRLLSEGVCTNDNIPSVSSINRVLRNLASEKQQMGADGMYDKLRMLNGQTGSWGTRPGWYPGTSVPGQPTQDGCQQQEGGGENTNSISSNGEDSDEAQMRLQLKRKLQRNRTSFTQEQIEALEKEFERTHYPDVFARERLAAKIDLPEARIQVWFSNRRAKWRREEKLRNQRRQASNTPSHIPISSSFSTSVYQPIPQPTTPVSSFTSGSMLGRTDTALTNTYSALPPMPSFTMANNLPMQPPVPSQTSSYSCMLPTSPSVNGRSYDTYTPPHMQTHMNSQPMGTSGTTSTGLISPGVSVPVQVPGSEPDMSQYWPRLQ

Test [2] in a line: ATG_PXRE_CIS: Attagene CIS-FACTORIAL HepG2 Assay for human Pregnane X Receptor Element (PXRE) (AID 2282957). The conditions noted are these: HepG2 Attagene CIS-FACTORIAL PXRE reporter, mRNA; actives raise or lower the signal. The method in brief: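 Cells: HepG2, transiently transfected reporter units under cis promoter control. Exposure: 24 h. Detection: reporter mRNA via RT-PCR/CE fluorescence; bidirectional fitting, DMSO-referenced.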

Test [3] can be described thus: ATG_PPRE_CIS: Attagene CIS-FACTORIAL HepG2 Assay for human Peroxisome Proliferator-activated Response Element (PPRE) (AID 2282958). The conditions noted are these: HepG2 PPRE cis-element reporter, Attagene transcription factor profiling; actives raise or lower the signal. In outline:
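HepG2, transient MRTU transfection (cis promoter elements, endogenous TFs). 24 h dosing. RNA → oligo(dT) RT → PCR → 6-FAM primer extension → HpaI digest → CE. Bidirectional fit vs DMSO.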

Test [4] can be described thus: ATG_RORE_CIS: Attagene CIS-FACTORIAL HepG2 Assay for human RAR-related Orphan Receptor Element (RORE) (AID 2282959). To be noted: HepG2 Attagene cis-factorial RORE reporter, mRNA; actives raise or lower the signal. In outline: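 Transient MRTU transfection of human HepG2 liver cells (FuGene 6); 24 h compound exposure; TriZol RNA, oligo(dT) RT, PCR, FAM labeling, HpaI cut, CE fragment analysis. DMSO = negative control/baseline.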

A short description of test [5]: ATG_Sox_CIS: Attagene CIS-FACTORIAL HepG2 Assay for human SRY-box transcription factor (SOX) (AID 2282960). To be noted: HepG2 Attagene cis-factorial SOX reporter, mRNA; actives raise or lower the signal. In outline:
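Endogenous factor activity in human liver HepG2 cells carrying transfected cis-regulated reporter units. RNA taken 24 h post-dose, reverse-transcribed, PCR-amplified and sized by capillary electrophoresis. Gain or loss of signal fitted relative to DMSO.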

For test [6], the target named is Transcription factor Sp1 (Homo sapiens) (UniProt P08047). As to the kind of experiment: ATG_Sp1_CIS: Attagene CIS-FACTORIAL HepG2 Assay for human Specificity Protein 1 (Sp1) (AID 2282961). To be noted: HepG2 Sp1 cis-reporter transcription, actives raise or lower the signal. The method in brief: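 Transient MRTU-transfected HepG2, 24 h compound exposure. Total RNA → oligo(dT) RT → PCR of reporter → 6-FAM primer extension → HpaI digest → CE. Endpoint fitted both directions vs DMSO.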
Sequence of Transcription factor Sp1 (Homo sapiens) (P08047 whole entry, looked up): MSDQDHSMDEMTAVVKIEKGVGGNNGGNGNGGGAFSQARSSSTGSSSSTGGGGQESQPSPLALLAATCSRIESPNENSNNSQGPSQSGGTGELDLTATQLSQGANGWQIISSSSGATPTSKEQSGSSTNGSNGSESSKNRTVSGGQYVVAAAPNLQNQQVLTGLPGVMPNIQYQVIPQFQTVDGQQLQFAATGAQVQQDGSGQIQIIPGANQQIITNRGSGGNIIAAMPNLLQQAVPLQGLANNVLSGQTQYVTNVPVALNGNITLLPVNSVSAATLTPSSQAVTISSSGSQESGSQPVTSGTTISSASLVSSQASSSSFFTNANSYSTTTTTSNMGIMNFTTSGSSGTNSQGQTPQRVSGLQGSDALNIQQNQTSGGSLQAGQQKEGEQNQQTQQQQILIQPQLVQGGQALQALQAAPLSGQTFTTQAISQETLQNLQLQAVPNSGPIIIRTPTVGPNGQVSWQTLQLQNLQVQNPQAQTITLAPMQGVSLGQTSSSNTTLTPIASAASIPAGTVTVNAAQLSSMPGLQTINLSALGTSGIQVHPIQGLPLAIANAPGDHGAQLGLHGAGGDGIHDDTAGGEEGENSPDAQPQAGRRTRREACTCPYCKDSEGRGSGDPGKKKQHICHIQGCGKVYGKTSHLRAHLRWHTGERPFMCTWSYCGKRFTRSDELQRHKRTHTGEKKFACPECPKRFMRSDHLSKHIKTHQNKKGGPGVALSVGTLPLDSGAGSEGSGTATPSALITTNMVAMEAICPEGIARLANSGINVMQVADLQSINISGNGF

Test [7] in a line: ATG_SREBP_CIS: Attagene CIS-FACTORIAL HepG2 Assay for human Sterol Regulatory Element Binding (SREBP) (AID 2282962). To be noted: HepG2 Attagene cis-factorial SREBP reporter, mRNA; actives raise or lower the signal. In outline:
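HepG2 cells transiently transfected with multiplexed cis-element reporter units report endogenous transcription factor activity. After 24 h of chemical exposure, reporter mRNA was quantified by RT-PCR, 6-FAM labelling, HpaI digestion and capillary electrophoresis; bidirectional fits used DMSO as baseline.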

Test [8] deals with Signal transducer and activator of transcription 3 (Homo sapiens) (UniProt P40763). The experiment in a line: ATG_STAT3_CIS: Attagene CIS-FACTORIAL HepG2 Assay for human Signal Transducer and Activator of Transcription 3 (STAT3) (AID 2282963). The conditions noted are these: HepG2, Attagene cis-factorial STAT3 reporter transcription; actives raise or lower the signal. The method in brief: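 Endogenous STAT3-responsive cis-element activity was read in transiently transfected HepG2 cells after 24 h treatment. Reporter transcripts were quantified via RT-PCR and capillary electrophoresis, with DMSO as negative control and bidirectional curve fitting.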
Sequence of Signal transducer and activator of transcription 3 (Homo sapiens) (P40763 whole entry, looked up): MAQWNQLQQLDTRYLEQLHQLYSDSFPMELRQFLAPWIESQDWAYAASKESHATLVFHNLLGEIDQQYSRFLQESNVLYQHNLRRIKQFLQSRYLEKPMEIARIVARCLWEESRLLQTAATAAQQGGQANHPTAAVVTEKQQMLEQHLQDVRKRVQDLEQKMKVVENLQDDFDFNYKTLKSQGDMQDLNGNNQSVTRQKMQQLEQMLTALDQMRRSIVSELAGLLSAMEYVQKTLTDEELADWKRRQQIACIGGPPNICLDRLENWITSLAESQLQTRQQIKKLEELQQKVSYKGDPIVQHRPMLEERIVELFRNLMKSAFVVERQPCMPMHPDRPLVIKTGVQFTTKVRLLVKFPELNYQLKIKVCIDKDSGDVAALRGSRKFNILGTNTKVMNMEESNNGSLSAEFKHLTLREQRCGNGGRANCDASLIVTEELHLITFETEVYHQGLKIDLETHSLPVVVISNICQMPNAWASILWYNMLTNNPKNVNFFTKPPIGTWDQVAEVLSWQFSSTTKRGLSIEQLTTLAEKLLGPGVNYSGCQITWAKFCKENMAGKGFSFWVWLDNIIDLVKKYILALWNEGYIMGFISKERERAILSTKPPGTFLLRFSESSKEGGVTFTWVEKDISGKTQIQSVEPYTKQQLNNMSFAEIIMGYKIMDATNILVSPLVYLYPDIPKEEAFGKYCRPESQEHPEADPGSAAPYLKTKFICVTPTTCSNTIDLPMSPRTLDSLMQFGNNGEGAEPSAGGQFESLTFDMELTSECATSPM

A short description of test [9]: ATG_TA_CIS: Attagene CIS-FACTORIAL HepG2 Assay for human TA Basal Promoter (AID 2282964). The conditions noted are these: HepG2 Attagene CIS-factorial TA basal promoter reporter; actives raise or lower the signal. The method in brief:
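Background-control readout: TA basal promoter reporter mRNA, fitted in both directions relative to DMSO. Measured by RT-PCR and capillary electrophoresis 24 hours after treating HepG2 human liver cells transiently carrying multiplexed cis-regulated reporter constructs.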

Test [10] is described as follows: ATG_TCF_b_cat_CIS: Attagene CIS-FACTORIAL HepG2 Assay for human T-Cell-Factor with beta-catenin (TCF/b-cat) (AID 2282965). The conditions noted are these: HepG2 TCF/beta-catenin cis-reporter transcription, actives raise or lower the signal. The method in brief: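 Endogenous transcription factor activity is captured through cis-promoter reporter constructs transiently introduced into human HepG2 liver cells. Induced reporter mRNA is measured after 24 h and fitted bidirectionally relative to DMSO.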

In general, AC50 refers to the midpoint of the concentration-response curve, whichever way the signal moves.

On to `CCC(=O)O`, for which the result in [1], in test [2], in [3], in [4], in [5] and in test [6] was inactive. Besides, the compound was called inactive in [7], in test [8], in [9] and in [10].

In the case of `Brc1ccc(Oc2ccc(Br)cc2Br)cc1`, the result in test [1], in [2], in test [3], in [4], in test [5] and in [6] was inactive. The call in test [7], in [8], in test [9] and in test [10] was inactive.

On to `CCOC=C(C(=O)OCC)C(=O)OCC`, for which the outcome in test [1], in [3], in test [4], in test [5], in [6] and in test [7] was inactive. Besides, the outcome in test [8], in test [9] and in test [10] was inactive. In addition, the AC50 in [2] was 27.6 µM (active).

Regarding `Nc1ccn([C@@H]2O[C@H](CO)[C@@H](O)C2O)c(=O)n1` (some centres undefined), the compound was called inactive in [1], in [2], in test [3], in test [4], in test [5] and in test [6]. Further, the outcome in test [7], in test [8], in [9] and in [10] was inactive.

`FC(OC(F)(F)C(F)(F)C(F)(F)F)C(F)(F)F` (centres undefined): the compound was classed as inactive in test [1], in [2], in test [3], in [4], in test [5] and in test [6]. Also, the call in test [7], in test [8], in test [9] and in test [10] was inactive.

Consider `CC1=CC(=O)c2ccccc2C1=O`, for which the compound was called inactive in test [1], in test [3], in test [4], in [5], in [6] and in test [7]. Also, the outcome in test [8], in test [9] and in test [10] was inactive. The AC50 in test [2] is 11.1 µM (active).

On to `CC=O`, for which the call in test [1], in [2], in test [3], in test [4], in test [5] and in test [6] was inactive. Besides, the outcome in test [7], in test [8] and in test [10] was inactive.

As to `CCC(C)c1nccnc1OC` (centres undefined), the call in [1], in [2], in [3], in test [4], in test [5] and in test [6] was inactive. Also, the compound was called inactive in [7], in test [8] and in [10].

As to `Oc1cc2ccccc2cc1O`, the outcome in test [1], in test [2], in test [4], in test [5], in [6] and in test [7] was inactive. Moreover, the compound was classed as inactive in test [8] and in test [10]. Besides, the AC50 in test [3] is 100 µM (active).

As to `O=C(O)CCC(F)(F)C(F)(F)C(F)(F)C(F)(F)C(F)(F)F`, the outcome in test [1], in test [2], in test [3], in test [4], in [5] and in test [6] was inactive. Further, the call in test [7], in test [8] and in test [10] was inactive.

With `C=Cc1ccc(O)c(OC)c1`, the compound was called inactive in test [1], in test [4], in [5], in [6], in test [7] and in test [8]. In addition, the compound was called inactive in test [9] and in test [10]. The AC50 is 26.6 µM (active) in test [2] and 13 µM (active) in test [3].

`O=C(Nc1cccc([N+](=O)[O-])c1)c1cc2ccccc2cc1O`: the result in test [1], in test [5], in test [6], in test [7], in test [8] and in test [9] was inactive. Moreover, the call in test [10] was inactive. Further, the AC50 is 6.79 µM (active) in test [2], 4.22 µM (active) in [3] and 5.99 µM (active) in [4].

Take `FC(F)(F)C1(F)C(F)(F)C(F)(F)C(F)(F)C1(F)F`: the compound was called inactive in test [1], in test [2], in test [3], in [4], in test [5] and in test [6]. Further, the compound was called inactive in [7], in [8] and in [10].

`CCCCCCCCC1CCC(=O)O1` (centres undefined): the outcome in [1], in test [2], in test [3], in [4], in [5] and in test [6] was inactive. In addition, the call in test [7], in test [8], in test [9] and in [10] was inactive.

Take `Oc1c(Cl)ccc(Cl)c1Cl`: the call in [1], in test [4], in [5], in [6], in test [7] and in test [8] was inactive. Also, the call in [9] and in test [10] was inactive. Also, the AC50 in test [2] was 49.8 µM (active); in [3], 40.4 µM (active).

For `CC(C)(C)c1ccc(CCC=O)cc1`, the result in [1], in test [3], in [4], in [5], in [6] and in [7] was inactive. Besides, in [8], the compound was called inactive. Besides, the AC50 in test [2] was 22.3 µM (active); in test [10], 162 µM (active).

On to `CC(=O)Nc1ccc(S(N)(=O)=O)cc1`, for which the result in [1], in test [2], in [3], in [4], in test [5] and in test [6] was inactive. Moreover, the compound was called inactive in test [7], in test [8], in test [9] and in test [10].

`O=S(=O)(c1ccc(OCc2ccccc2)cc1)c1ccccc1O`: the AC50 is 33.4 µM (active) in [1]; 7.94 µM (active) in test [2]; 0.156 µM (active) in [3]; 30.6 µM (active) in test [6]; 22.7 µM (active) in [7]; 54.4 µM (active) in test [10]. In addition, the result in test [4], in [5] and in test [8] was inactive.

Turning to `CCc1cccc(CC)c1NC(=O)C(=O)O`, the result in [1], in test [2], in [3], in test [4], in [5] and in [6] was inactive. For the same compound, the result in test [7] and in [9] was inactive.

As to `COC(=O)C(F)(F)C(F)(F)C(F)(F)C(F)(F)C(F)(F)F`, the result in test [1], in test [2], in test [3], in [4], in [5] and in [6] was inactive. For the same compound, the call in test [7], in test [8] and in test [10] was inactive.

Regarding `CC(C)CCOCCC(C)C`, the call in [1], in test [2], in test [3], in test [4], in test [5] and in test [6] was inactive. Besides, the call in [7], in test [8], in [9] and in [10] was inactive.

As to `FCOC(C(F)(F)F)C(F)(F)F`, the compound was classed as inactive in test [1], in [2], in test [3], in test [4], in [5] and in test [6]. In addition, the call in [7], in test [8] and in test [10] was inactive.

Turning to `CC1=NN(c2ccccc2)C(=O)C1`, the compound was called inactive in test [1], in test [3], in [4], in test [5], in test [6] and in test [7]. Also, the compound was classed as inactive in test [8], in [9] and in test [10]. Besides, the AC50 in test [2] was 66.2 µM (active) and 60 µM (active).
